Compound activity as filed in PubChem.
Shown are actives, neighbours in structure and some others; about 7.4% of the full set was active somewhere.
SMN2 splice up: SMN2 splice variant enhancement. HEK293 SMN2-luciferase splicing reporter, luminescence, 30-36 h. Potency, µM (doses to about 46.1 µM), without a hit: top-dose activity change, positive = activation, actives largely listed as activators. hit rate 2.8% among 210,000. AID 1458; note: % of control where 0% means no effect; nearly all actives have a fitted effect of over 55% in size
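HEK293 cells carry an SMN2 minigene-luciferase reporter in which exon 7 inclusion puts luciferase in frame. Cells were seeded at 2000 cells/well, attached for 10-12 hours, then exposed to compounds for 30-36 hours at 37C before ONE-Glo luminescence.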
FLuc counter: counter-screen for miR-21 project: firefly luciferase inhibitors or activators | P08659 | Potency, µM (series often up to 57.5 µM), inactives show at the highest dose activity change, negative = inhibition, hits mostly inhibitors | purified FLuc, Km substrates, luminescence inhibition | hit rate 6.9% among 360,000;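 note: plate controls were vehicle for no effect and reference inhibitor for full effect; nearly all actives have a fitted effect of over 55% in size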
Target sequence (P08659 whole entry, looked up): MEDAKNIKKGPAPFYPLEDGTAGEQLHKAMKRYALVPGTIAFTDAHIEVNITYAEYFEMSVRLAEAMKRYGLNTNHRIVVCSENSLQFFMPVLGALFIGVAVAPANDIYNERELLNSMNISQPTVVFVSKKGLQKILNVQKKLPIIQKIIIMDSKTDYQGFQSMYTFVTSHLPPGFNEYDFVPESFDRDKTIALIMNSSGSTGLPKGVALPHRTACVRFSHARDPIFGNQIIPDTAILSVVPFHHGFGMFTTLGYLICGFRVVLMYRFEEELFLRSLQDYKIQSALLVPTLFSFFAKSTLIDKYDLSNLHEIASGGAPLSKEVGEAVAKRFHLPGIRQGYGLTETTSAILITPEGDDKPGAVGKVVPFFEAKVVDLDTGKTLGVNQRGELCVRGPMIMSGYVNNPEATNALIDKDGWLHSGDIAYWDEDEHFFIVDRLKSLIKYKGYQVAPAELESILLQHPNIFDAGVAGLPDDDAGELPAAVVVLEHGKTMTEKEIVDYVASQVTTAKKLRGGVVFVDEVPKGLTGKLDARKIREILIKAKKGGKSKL
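Purified P. pyralis luciferase (10nM final) with 10uM D-luciferin and 10uM ATP (Km levels) in 50mM Tris acetate pH 7.5, 10mM Mg acetate, 0.01% Tween-20, 0.05% BSA; qHTS 6-point titration, ~60 µM downward; luminescence read.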
Rab9 promoter act: activates the Rab9 promoter; hit rate 2.8% among 320,000; Potency, µM (highest dose often 9.22 µM), for inactives: at the top dose activation, negative = inhibition, most hits filed as activators; AID 485297; Huh7 Rab9 promoter-luciferase reporter, luminescence, 24 h; note: % of control where 0% means no effect; nearly all actives have a fitted effect of over 60% in size
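Cells were plated at 1500 per well in reduced-serum medium with 10% FBS and left 2 h. Compound in DMSO was then added for 24 h at 37 °C. Reporter signal was read by luminescence after 10 min with luciferase detection reagent.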
ELG1 genotox: induces genotoxicity in HEK293T cells with luciferase-tagged ELG1 | HEK293T ELG1-luciferase reporter, luminescence, 16 h | Potency, µM (titrated, usually from 46 µM), without a hit: at the top dose activity change, positive = activation, actives largely listed as activators | hit rate 1.3% among 330,000 | AID 504466; note: % of control where 0% means no effect; nearly all actives have a fitted effect of over 60% in size
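Cells (2,000/well) expressing the ELG1-luciferase fusion are dosed by pin tool and kept 16 hr at 37 °C, 5% CO2. Signal comes from ONE-Glo luciferase reagent after 30 min at room temperature.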
NPC1 promoter act: activates the NPC1 promoter; Huh7 NPC1 promoter luciferase reporter, 24 h; Potency, µM (titrated, usually from 9.22 µM), inactives show at the highest dose activation, actives largely listed as activators; hit rate 2.4% among 320,000; AID 485313; note: % of control where 0% means no effect; nearly all actives have a fitted effect of over 60% in size
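In 1536-well qHTS, Huh7 cells harboring an NPC1 promoter–luciferase construct received compound for 24 h; activation was quantified by luminescence following luciferase reagent addition.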
Active calls of the source: *; ? = inconclusive; . = no result shown; [ ] = dose if it differs, or a comment. Calls come from the whole dose curve; as a rule, active = well fitted curve in the direction sought with a large enough effect; inconclusive = small, poorly fitted or top-dose-only effect, or another doubt; inactive = no such curve, though single readings can be large; an effect the other way counts as inactive or inconclusive. Potency is the fitted concentration of half-maximal effect.

SMILES | SMN2 splice up | FLuc counter | Rab9 promoter act | ELG1 genotox | NPC1 promoter act
CCc1ccccc1NC(=O)C(=O)NCCCN1CCOCC1 | -1% | -3% | . | . | .
NC(=O)c1ccsc1NC(=O)COC(=O)/C=C/c1ccccc1[N+](=O)[O-] | . | . | . | 1% | .
COc1ccc(C(=O)Nc2ccccc2C(=O)NC(Cc2ccc(O)cc2)C(=O)NNC(=O)c2ccc(C)cc2)cc1 (stereo not given) | -1% | 9.5µM* | -12% | ? | -3%
O=C(Nc1ccc(C(=O)N2CCN(c3ccc(Cl)cc3)CC2)cc1)c1nsc2ccccc12 | . | 1.1µM* | . | . | .
COc1cccc(S(=O)(=O)NCC(=O)Nc2ccc(C(C)(C)C)cc2)c1 | -17% | ? | -3% | -5% | 0%
N#C/C(=C/c1cccnc1)c1ccccc1 | . | -16% | 3% | 4% | 4%
COc1ccc(-c2noc(N(c3nc(-c4ccc(OC)c(OC)c4)no3)c3ccccc3OC)n2)cc1OC | -13% | 0% | . | . | .
COc1ccc(-c2cc(C(=O)OC3CCOC3=O)c3ccccc3n2)cc1OC (stereo not given) | -4% | 13µM* | -2% | 4% | 9%
CN=C1N(C)C[C@@H]2[C@@H]3C(=O)N(C)C(=O)[C@@H]3[C@](C)(C(=O)OC)N12 | . | . | . | 16% | .
Cc1ccc(SCC(=O)O/N=C(\N)c2ccncc2)cc1 | . | -8% | 1% | 2% | 4%
Cc1c(-c2nc(-c3ccc4c(c3)OCO4)no2)nnn1-c1cccc(C(F)(F)F)c1 | . | 4% | . | . | .
COC(=O)c1ccc(Nc2c([N+](=O)[O-])c(=O)oc3ccccc23)cc1 | . | -13% | -3% | -10% | 0%
CCOC(=O)c1cccc(NC(=O)[C@H](CSCc2ccccc2)N2Cc3ccccc3C2=O)c1 | 9% | 1% | . | . | .
COc1ccc(/C=N/NC(=O)c2ccc(O)cc2O)cc1CSc1ccccn1 | 7% | 27µM* | 3% | 4% | 1%
O=C(Nc1cccc(F)c1)Nc1ccccn1 | 23% | 13µM* | 2.8µM* | 26% | 3.2µM*
Cc1nnc(SCC(=O)Nc2ccc3[nH]c(=O)[nH]c3c2)s1 | . | 4% | -12% | 0% | -2%
O=C(CN(Cc1ccccc1)C(=O)CCC(=O)Nc1nccs1)NCc1ccccc1 | . | 1% | 2% | 0% | -2%
O=C(NC(=S)Nc1cccc2c(O)cccc12)c1ccco1 | . | 21µM* | 17% | 0% | 9%
COc1ccc(Cn2c(=O)c3oc4ccccc4c3n(Cc3ccc(F)cc3)c2=O)cc1 | . | -3% | . | . | .
S=c1[nH]c(-c2ccccc2)cn1/N=C/c1ccccc1Br | 5% | 13µM* | 25% | -4% | 29%
Cc1cc(C(=O)N/N=C/c2c(C)nn(-c3ccccc3)c2C)c(C)o1 | . | 21µM* | ? | 8% | 22%
O=C(NCCc1ccc(F)cc1)C(=O)NCC(c1ccco1)S(=O)(=O)c1cccs1 (stereo not given) | . | -5% | . | . | .
CC(=O)Nc1cccc(C(=O)/C=C/c2ccc(N(C)C)cc2)c1 | 5% | 2.7µM* | 25% | ? | 2%
CC(C)c1ccc(-n2cnn(-c3ncccc3[N+](=O)[O-])c2=O)cc1 | 7.9µM* | 3µM* | 0.89µM* | 2.3µM* | 1.1µM*
O=C(Nc1nccs1)Oc1ccccc1 | -1% | -4% | -5% | 0% | 1%
SMILES | SMN2 splice up | FLuc counter | Rab9 promoter act | ELG1 genotox | NPC1 promoter act
COc1ccc(OC)c(NC(=O)c2cccc(NC(=O)c3ccccc3)c2)c1 | . | 17µM* | 19% | -3% | -1%
O=C(Nc1nnc(-c2ccc(Cl)cc2)o1)C1CCCCC1 | . | -18% | 25% | 3% | 22%
Cc1[nH]c2ccccc2c1/C=N/NC(=O)c1cc(C(C)(C)C)[nH]n1 | . | 12µM* | 0% | -5% | 14%
CCC(=O)Nc1ccc(C(=O)NNC(=O)c2cccs2)cc1 | 2% | 4% | 2% | 6% | 1%
O=[N+]([O-])c1ccccc1N/N=C/c1ccccc1 | . | ? | ? | ? | 4µM*
O=C1/C(=C/c2ccco2)SC(=S)N1CC1CCCO1 (stereo not given) | . | 17µM* | 21% | 7% | -2%
N#C/C(=C\c1ccc(Cl)cc1)c1nc2ccccc2[nH]1 | 7% | -18% | . | . | .
